± gives the standard deviation. In all, about 6,200 sequences were measured (“pre-steady-state target cleavage rate”: median about 0.29, highest 2% from about 2 on). This is one part of a sample in which the highest values are shown more often than they occur.
These sequences were tested on MIWI (PIWIL1) piRISC loaded with piRNA #1 (30 nt) (assay: pre-steady-state target cleavage rate (min^-1); MIWI and MILI are mouse PIWI proteins and EfPiwi is from a freshwater sponge; tags in brackets are library labels; higher = faster piRNA-guided slicing of the target). Details: guide: piRNA #1 5'p-UGAGGUAGUAGGUUGUAUAGUAUCCAGAGG; auxiliary factor: 500 nM mouse GTSF1.
Protocol: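 Cleave-'n-Seq: a library of target RNAs (target site embedded in constant flanks, ACAGCATTCCGCGTTAGTGATATCCG... 5' flank; DNA-blocked outside the site) at 0.1 nM was incubated with 1 nM active mouse MILI or MIWI piRISC (synthetic 5'-monophosphorylated piRNA guide) with or without 500 nM mouse GTSF1 at 33 °C for 1 min to 16 h. Uncleaved targets were sequenced and normalised to non-target controls, and the pooled three trials were fitted to a burst-and-steady-state model to give the pre-steady-state cleavage rate (min^-1; k3 is constrained to at most 1e-4). Sequence is the target site only; target names encode pairing extent (gX:gY) and contiguous / 1-mismatch / 2-mismatch / bulge geometry. Fits with R² ≤ 0 are excluded.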

**Q.** For GGACUGGAUACUAUACAACCUACUACCUCCA, which “pre-steady-state target cleavage rate” value is on record?
**A.** 2.19 ± 0.17

**Q.** With GCUCUGGUUACUAUACAACCUACUACCACA as the sequence, how does the “pre-steady-state target cleavage rate” value read?
**A.** 2.3 ± 0.24

**Q.** CCUCUGGAUACUAUACUACCUACUACCACA was tested. Which “pre-steady-state target cleavage rate” value did it give?
**A.** 1.68 ± 0.12

**Q.** Which “pre-steady-state target cleavage rate” value does the source give for GGAGACCAUUCUAUACAACCUACUACCACA here?
**A.** 1.16 ± 0.1

**Q.** For CCUCUGGCAUACUAUACAACCUACUACCUCA, which “pre-steady-state target cleavage rate” value is on record?
**A.** 2.31 ± 0.12

**Q.** CCUCUGGAUACUAUUACAACCUACUACCUCA was tested. Which “pre-steady-state target cleavage rate” value did it give?
**A.** 1.82 ± 0.12

**Q.** For GCUCUGGAUACUAUACAACCUACUACCUCCA, which “pre-steady-state target cleavage rate” value is on record?
**A.** 2.15 ± 0.14

**Q.** CCUCAGGAUACUAAACAACCUACUACCUCA was tested. Which “pre-steady-state target cleavage rate” value did it give?
**A.** 2.07 ± 0.12

**Q.** For GGACUGGUUACUAUACAACCUACUACCUCA, which “pre-steady-state target cleavage rate” value is on record?
**A.** 1.65 ± 0.13

**Q.** For CCUCACCAUACUAUACAACCUACUACCUCA, which “pre-steady-state target cleavage rate” value is on record?
**A.** 2.03 ± 0.12

**Q.** Which “pre-steady-state target cleavage rate” value does the source give for GGAGUGGAUACUAUACAACGUACUAGCUCA here?
**A.** 0.0857 ± 0.017

**Q.** How did the “pre-steady-state target cleavage rate” value turn out when “GCUCUGGAUACUAUACAACCUACUACCUCG [g2:g29:cont:t1G]” was run?
**A.** 1.29 ± 0.098

**Q.** For GGAGACCAUACUAAACAACCUACUACCUGA, which “pre-steady-state target cleavage rate” value is on record?
**A.** 0.604 ± 0.08

**Q.** With GGAGAUGAUACUAUACAACCUACUACCUCA as the sequence, how does the “pre-steady-state target cleavage rate” value read?
**A.** 1.86 ± 0.095

**Q.** CCUCUGGAUACUAUACAACCUACUCCUCA was tested. Which “pre-steady-state target cleavage rate” value did it give?
**A.** 0.105 ± 0.022

**Q.** How did the “pre-steady-state target cleavage rate” value turn out when CCUCUCGAUACUUUACAACCUACUACCUCA was run?
**A.** 2.13 ± 0.14

**Q.** Which “pre-steady-state target cleavage rate” value does the source give for GGAGACGAUACGUAUACAACCUACUACCUCA here?
**A.** 1.4 ± 0.13

**Q.** For GGACUGGAUGCUAUACAACCUACUACCUCA, which “pre-steady-state target cleavage rate” value is on record?
**A.** 1.82 ± 0.15

**Q.** CCUCUCGAUUCUAUACAACCUACUACCUCA was tested. Which “pre-steady-state target cleavage rate” value did it give?
**A.** 2.25 ± 0.15

**Q.** GGAGACCAUACUAUACAACCUACUUCCUCA was tested. Which “pre-steady-state target cleavage rate” value did it give?
**A.** 0.666 ± 0.054

**Q.** With CCUCUGGAUACUAUACAACCUACUAUCUCA as the sequence, how does the “pre-steady-state target cleavage rate” value read?
**A.** 1.09 ± 0.076

**Q.** For GGAGACCUUACUAUACAACCUACUUCCUCA, which “pre-steady-state target cleavage rate” value is on record?
**A.** 0.399 ± 0.035

**Q.** Which “pre-steady-state target cleavage rate” value does the source give for GGUCAGCAUACUAUACAACCUACUACCUCA here?
**A.** 1.81 ± 0.096

**Q.** For GGAGACCUUACUAUACAACCUACUACCUGA, which “pre-steady-state target cleavage rate” value is on record?
**A.** 0.777 ± 0.077

**Q.** Which “pre-steady-state target cleavage rate” value does the source give for GGGCUGGAUACUAUACAACCUACUACCUCA here?
**A.** 1.9 ± 0.12

**Q.** With GGACUGGAUACUAUACAACGUACUACCUGA as the sequence, how does the “pre-steady-state target cleavage rate” value read?
**A.** 0.377 ± 0.047

**Q.** For GGACUGGAUACUAUACAACUUACUACCUCA, which “pre-steady-state target cleavage rate” value is on record?
**A.** 0.518 ± 0.023

**Q.** Which “pre-steady-state target cleavage rate” value does the source give for GGAGACCUAUCUAUACUACCUACUACCUCA here?
**A.** 0.0899 ± 0.011

**Q.** For GGAGACCAUACUAUUCAACCUACUACCUGA, which “pre-steady-state target cleavage rate” value is on record?
**A.** 0.64 ± 0.075

**Q.** For CCUCUGCAUACUUUACAACCUACUACCUCA, which “pre-steady-state target cleavage rate” value is on record?
**A.** 2.13 ± 0.15

**Q.** For CGUCUGGAUACUAUACAACCUACUACCUGA, which “pre-steady-state target cleavage rate” value is on record?
**A.** 0.517 ± 0.044

**Q.** Which “pre-steady-state target cleavage rate” value does the source give for “GGAGACCUAUGAUAACAACCUACAUGGAGA [g8:g16:cont:t1A]” here?
**A.** < 0.0001

**Q.** How did the “pre-steady-state target cleavage rate” value turn out when CCUCUGGAUACUAUAUAACCUACUACCUCA was run?
**A.** 2.07 ± 0.12

**Q.** Which “pre-steady-state target cleavage rate” value does the source give for GGAGACCAUACUAUACAACCUACUACCUACA here?
**A.** 1.77 ± 0.18

**Q.** For CCUCUGGAUAUAUACAACCUACUACCUCA, which “pre-steady-state target cleavage rate” value is on record?
**A.** 1.9 ± 0.12

**Q.** For GCUCCGGAUACUAUACAACCUACUACCUCA, which “pre-steady-state target cleavage rate” value is on record?
**A.** 1.81 ± 0.12

**Q.** How did the “pre-steady-state target cleavage rate” value turn out when GGACUCGAUACUAUACAACCUACUACCACA was run?
**A.** 0.579 ± 0.063

**Q.** CCUCUGGAUACGAUACAACCUACUACCUCA was tested. Which “pre-steady-state target cleavage rate” value did it give?
**A.** 2.07 ± 0.11

**Q.** With CCUCUAGAUACUAUACAACCUACUACCUCA as the sequence, how does the “pre-steady-state target cleavage rate” value read?
**A.** 2.2 ± 0.13

**Q.** With CCUGCUGGAUACUAUACAACCUACUACCUCA as the sequence, how does the “pre-steady-state target cleavage rate” value read?
**A.** 2.06 ± 0.12

**Q.** How did the “pre-steady-state target cleavage rate” value turn out when GCUCUGGAUACUAUACAACCUACAUGCUCA was run?
**A.** 0.589 ± 0.072

**Q.** GGAGACGAUACUAUACAACCUACUACCGUCA was tested. Which “pre-steady-state target cleavage rate” value did it give?
**A.** 0.443 ± 0.065

**Q.** How did the “pre-steady-state target cleavage rate” value turn out when GCUCUCCUUACUAUACAACCUACUACCUCA was run?
**A.** 1.85 ± 0.12

**Q.** How did the “pre-steady-state target cleavage rate” value turn out when GCUCUGGAUACUAUACCAACCUACUACCUCA was run?
**A.** 0.392 ± 0.075

**Q.** Which “pre-steady-state target cleavage rate” value does the source give for GGAGACCUAACUAUACUACCUUCUACCUCA here?
**A.** 0.00903 ± 0.0034

**Q.** For CCUCUGGAUACUAUACAACCUACUACACUCA, which “pre-steady-state target cleavage rate” value is on record?
**A.** 0.874 ± 0.073

**Q.** With CCUCUGGUUACUAUACAACCUACUAGCUCA as the sequence, how does the “pre-steady-state target cleavage rate” value read?
**A.** 0.705 ± 0.055

**Q.** With GGAGUGGAUACUGAUACAACCUACUACCUCA as the sequence, how does the “pre-steady-state target cleavage rate” value read?
**A.** 1.3 ± 0.098

**Q.** For CCUCUGGAUACAAUACAACCUACUACCUGA, which “pre-steady-state target cleavage rate” value is on record?
**A.** 0.657 ± 0.085

**Q.** How did the “pre-steady-state target cleavage rate” value turn out when GCACUGGAUACUAUACAACCAACUACCUCA was run?
**A.** 0.167 ± 0.017

**Q.** How did the “pre-steady-state target cleavage rate” value turn out when GCUCUGGAUACUAUGCAACCUACUACCUCA was run?
**A.** 1.84 ± 0.1

**Q.** Which “pre-steady-state target cleavage rate” value does the source give for GGAGUGGAUAUUAUACAACCUACUACCUCA here?
**A.** 1.48 ± 0.072

**Q.** Which “pre-steady-state target cleavage rate” value does the source give for GGAGACCUAUGAUAUCAACCUACUACCUACA here?
**A.** < 0.0001

**Q.** How did the “pre-steady-state target cleavage rate” value turn out when GGAGUGGAUACUAUCACAACCUACUACCUCA was run?
**A.** 1.49 ± 0.12

**Q.** Which “pre-steady-state target cleavage rate” value does the source give for CCUCUGGAUACUAUACAACCUACUACUCA here?
**A.** 1.76 ± 0.15

**Q.** GGACUGGAUUCUAUACAACCUACUACCUCA was tested. Which “pre-steady-state target cleavage rate” value did it give?
**A.** 1.63 ± 0.11

**Q.** Which “pre-steady-state target cleavage rate” value does the source give for GGACUUGGAUACUAUACAACCUACUACCUCA here?
**A.** 1.78 ± 0.11

**Q.** Which “pre-steady-state target cleavage rate” value does the source give for GCUCUUGAUACUAUACAACCUACUACCUCA here?
**A.** 2.03 ± 0.11

**Q.** How did the “pre-steady-state target cleavage rate” value turn out when GGUCACGAUACUAUACAACCUACUACCUCA was run?
**A.** 1.89 ± 0.12

**Q.** For GCUCUGGAUAGUAUACUACCUACUACCUCA, which “pre-steady-state target cleavage rate” value is on record?
**A.** 0.858 ± 0.049

**Q.** For GGAGUGGAUACUAAACAACCUACUUCCUCA, which “pre-steady-state target cleavage rate” value is on record?
**A.** 0.0286 ± 0.0079

**Q.** For CCUCUCGGAUACUAUACAACCUACUACCUCA, which “pre-steady-state target cleavage rate” value is on record?
**A.** 2.06 ± 0.15

**Q.** For GCUCUGGAUAGAUUACAACCUACUACCUCA, which “pre-steady-state target cleavage rate” value is on record?
**A.** 0.735 ± 0.048

**Q.** GGAGACCUAUGUAUAGAACCUUCUACCUCA was tested. Which “pre-steady-state target cleavage rate” value did it give?
**A.** 0.0033 ± 0.0012

**Q.** For GGAGACCUAUCUAUACAACCUACUAGCUCA, which “pre-steady-state target cleavage rate” value is on record?
**A.** 0.517 ± 0.046

**Q.** With GGUCUCGAUACUAUACAACCUACUACCUCA as the sequence, how does the “pre-steady-state target cleavage rate” value read?
**A.** 1.83 ± 0.12

**Q.** With CCUCUGGAUACUAUACAACCUACUUCCACA as the sequence, how does the “pre-steady-state target cleavage rate” value read?
**A.** 0.337 ± 0.05

**Q.** GGAGACCUAUGAUAUGUUGCUCACUACCUCA was tested. Which “pre-steady-state target cleavage rate” value did it give?
**A.** 0.00246 ± 0.0017

**Q.** How did the “pre-steady-state target cleavage rate” value turn out when CCACUGGUUACUAUACAACCUACUACCUCA was run?
**A.** 2.28 ± 0.14

**Q.** For CCUCUGGAUACUAUACAACCUAACUACCUCA, which “pre-steady-state target cleavage rate” value is on record?
**A.** 0.0333 ± 0.0068

**Q.** “GGAGACCAUACUAUACAACCUACUACCUCU [g2:g23:cont:t1U]” was tested. Which “pre-steady-state target cleavage rate” value did it give?
**A.** 1.7 ± 0.11
